The list is not random: actives were taken first. Their share in the collection is about 19%.
HT1080 IDH1KD tx – HT-1080 IDH1 knockdown cell toxicity (counter line) | Potency, µM (series often up to 46.1 µM), for the others: at the highest dose activity, negative = toxicity, actives largely listed as cytotoxic | 360,000 compounds, 2% hits | HT-1080 IDH1 knockdown viability, ATP luminescence, 48 h | AID 686971;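 note: potency is the fitted concentration of half-maximal effect; 0% = DMSO wells and -100% = cell-free medium wells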
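CellTiter-Glo luminescence after 48 h compound exposure at 37 degrees C of IDH1-knockdown HT-1080 cells in 5% FBS RPMI. %Activity scaled between DMSO wells and cell-free media wells, with curves fitted and assigned curve classes.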
TDP1 cell noCPT – qHTS for Inhibitors of human tyrosyl-DNA phosphodiesterase 1 (TDP1): qHTS in cells in absence of CPT. Potency, µM (titrated, usually from 46.2 µM), inactives show top-dose activity change, negative = growth inhibition, usual class: inhibitors. AID 686978, 2013. DT40 Tdp1-/- hTDP1 cells, no CPT, ATP luminescence, 48 h. 420,000 compounds, 15% hits; note: potency is the fitted concentration of half-maximal effect; nearly all actives have a fitted effect of over 55% in size
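Compound effects on proliferation are scored in DT40 Tdp1-/-;hTDP1 cells in the absence of CPT. ATP levels (CellTiter-Glo luminescence) are recorded after a ≥48 hr, 37 °C incubation.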
DT40 TDP1 CPT – DT40-hTDP1 cell growth loss with CPT | Potency, µM (highest dose often 46.2 µM), inactives show top-dose activity change, negative = growth inhibition, usual class: inhibitors | 420,000 compounds, 12% hits | chicken DT40 Tdp1-/-;hTDP1 cells + 20 nM CPT, ATP luminescence, 48 h; note: potency is the fitted concentration of half-maximal effect; nearly all actives have a fitted effect of over 55% in size
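Chicken DT40 Tdp1-/- cells complemented with human TDP1, 400 cells/well, exposed to compounds plus 20 nM camptothecin for at least 48 h at 37 C; viability read as ATP content by CellTiter-Glo luminescence.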
HT1080-NT tox – kills 2HG-producing HT-1080-NT fibrosarcoma cells. HT-1080-NT fibrosarcoma viability, CellTiter-Glo ATP luminescence, 48 h. Potency, µM (titrated, usually from 46.1 µM), without a hit: top-dose activity, negative = less viability, hits mostly cytotoxic. 360,000 compounds, 1.6% hits;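 note: NT is the 2HG producing partner of a matched IDH1 knockdown line; potency is the fitted concentration of half-maximal effect; 0% = DMSO-treated cells and -100% = media-only wells without cells; nearly all actives have a fitted effect of over 55% in size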
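750 cells/well, RPMI + 5% FBS; 2 h settle, compound pin-transfer, 48 h at 37 degrees C. CellTiter-Glo 10 min RT, luminescence. Normalized to DMSO and media-only wells.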
IL1B secr inh – inhibitors of inflammasome signaling (IL-1 beta secretion); THP-1 LPS/ATP IL-1B secretion, AlphaLISA, 16 h; active compounds read low; activity change, % at 57.5 µM; 360,000 compounds, 4.7% hits; AID 743279; in the data active = activity change below about -50%; inconclusive = mostly about -30% to -49%
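THP-1 cells pretreated 1 hr with compounds (up to 57.5 uM final), then stimulated with LPS (250 ng/mL final) plus ATP (1.25 mM final); secreted IL-1B measured by AlphaLISA after 16 hr, decreased signal indicating inhibition.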
Active calls of the source: *; ? = inconclusive; . = not tested or not shown; [ ] = remark or other dose. Unless noted, calls come from the whole dose curve; as a rule, active = well fitted curve in the direction sought with a large enough effect; inconclusive = small, poorly fitted or top-dose-only effect, or another doubt; inactive = no such curve, though single readings can be large; an effect the other way counts as inactive or inconclusive. Unless noted, % is set by controls: 0 for no effect and ±100 for the full control effect.

SMILES	HT1080 IDH1KD tx	TDP1 cell noCPT	DT40 TDP1 CPT	HT1080-NT tox	IL1B secr inh
CCn1ncc(C2=NOC(C(=O)NCc3ccccc3)C2)c1C (stereo not drawn)	1.8µM*	1.6µM*	1.2µM*	2.8µM*	57
Oc1ccccc1C1SC(c2ccccc2O)SC(c2ccccc2O)S1 (stereo not drawn)	?	?	?	15µM*	-89*
COc1ccc(CN2CCCN(CC(=O)Nc3cc(C)ccc3C)S2(=O)=O)cc1	.	21µM*	21µM*	.	.
O=C1CN(S(=O)(=O)c2ccccc2)CCN1S(=O)(=O)c1ccccc1	0%	-17%	-3%	15%	?
O=C(c1ccc(Cl)c(Cl)c1)N1CCC(=O)N([C@H](COCc2ccccc2)Cc2ccccc2)CC1	?	18µM*	21µM*	?	-13
COc1ccc(/C=C/c2c(-c3ccc(OC)cc3)oc(=O)c3cc(OC)c(OC)cc23)cc1	10%	?	?	-3%	25
COc1ccc(/C=C(\NC(=O)c2ccccc2)C(=O)NCCC(=O)O)cc1	28%	-9%	17%	24%	-5
CCOc1ccccc1CNC(=O)c1ccccc1NC(=O)C1=CSCCO1	-3%	26µM*	?	-25%	-9
COc1ccc(S(=O)(=O)N(CC(=O)Nc2ccc3c(c2)OCO3)c2ccccc2OC)cc1	-18%	15µM*	21µM*	-3%	-9
COc1ccccc1-n1c(=O)c2c3c(sc2n2c(SC)nnc12)CCC3	6%	-12%	-6%	5%	7
CC(=O)N1CCN(c2nc3cc(C)ccc3cc2CN(C(=O)c2cccc3ccccc23)C2CC2)CC1	.	?	13%[9.04 µM]	.	.
COc1ccccc1N1CCN(C(=O)c2cccc(S(=O)(=O)N3CCCCCC3)c2)CC1	-3%	18µM*	?	-3%[9.24 µM]	4
CCS(=O)(=O)N1CC(=O)N(c2cc(C)cc(C)c2)C(C)(C(=O)NC2CCCCC2)C1 (stereo not drawn)	.	-5%	-11%	.	.
Cc1nc2ncnn2c(N2CCN(c3cccc(C(F)(F)F)c3)CC2)c1C	?	21µM*	16µM*	?	?
N#Cc1ccc(NC(=O)Cn2cnc(S(=O)(=O)N3CCc4ccccc43)c2)cc1	-23%	?	?	?	48
CCc1nnc(NC(=O)CSc2nc3c([nH]c4ccccc43)c(=O)n2-c2ccc(C)cc2)s1	.	-20%	-22%	.	.
CCOc1ccc(NC(=O)CN(C)C(=O)c2ccccc2OCc2c(C)noc2C)cc1OCC	2%	0.65µM*	?	-1%	7
CSc1ccccc1NC(=O)C1(C)CCN1C(=O)Cc1ccc(-c2ccccc2)cc1 (stereo not drawn)	?	18µM*	?	?	0
Cc1cc(Cl)ccc1NC(=S)NC1CCCC1	5%	21µM*	?	5%	-9
O=c1[nH]c(NNC(=S)NC2CCCCC2)nc2c1C1(CCCC1)Cc1ccccc1-2	-3%	-1%	0%	29%	21
Cc1ccc(CC(=O)OCC(=O)c2ccc[nH]2)cc1C	2%	-3%	-23%	1%	11
CC(C)(C)C1CCC(OC(=O)CN2CCCCC2)CC1 (stereo not drawn)	24%	-26%	6%	23%	5
C#CCN(C[C@H]1[C@H](OC(=O)NCC2CCCCC2)[C@H](OC(=O)NCC2CCCCC2)C[C@@H](C(=O)OC)[C@H]1C(=O)OC)S(=O)(=O)c1ccc(C)cc1	-1%	2.9µM*	2.9µM*	0%	-9
Cc1ccc(-n2c(SCC(N)=O)nc3c(c2=O)C2(CCCC2)Cc2ccccc2-3)cc1	-4%	?	-25%	-6%	-63*
Cc1ccc2[nH]c(=O)c(CN(CC3CCCO3)C(=S)Nc3ccccc3)cc2c1 (stereo not drawn)	-11%	15µM*	13µM*	-4%	-24
CCC(CC)c1nnc(NC(=O)c2cc([N+](=O)[O-])ccc2N2CCOCC2)s1	-4%	18µM*	?	-8%[9.24 µM]	1
